Results: PubChem BioAssay
Calls of active or inactive are those of the source. Unless noted, the rule behind the calls is not given here.

What was measured:
[1] = tested on: Wnt5a (protein binding on small-molecule microarray); experiment: small molecules binding Wnt5a protein – biophysical, small-molecule microarray, 635/667 nm fluorescence, primary screen (AID 1142); conditions: 635 nm fluorescence, higher = more signal;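 note: fluorescence read at 667 nm with signal to noise per printed feature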
[2] = ATP-based viability of Huh7 replicon cells – cell-based, CellTiter-Glo luminescence, basal, 48 h, cytotoxicity control for HCV replication inhibitor project, primary screen (AID 1143); conditions: higher = more signal, called active from +8 up or from −8 down;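 note: Huh7 hepatoma cells carrying a hepatitis C replication reporter with no stimulus; test concentration not given here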
[3] = Pseudomonas biofilm growth suppression – PAO1 strain, BacTiter-Glo luminescence, LB-PBS, primary screen (AID 1144); conditions: P. aeruginosa PAO1 biofilm, 12 h, higher = more signal
[4] = basal CRE-LacZ reporter activity in PC12 – cell-based, unstimulated, primary screen (AID 1145); conditions: no forskolin, luminescence, 4.5 h, higher = more signal, called active from +8 up or from −8 down
[5] = forskolin-driven CRE-LacZ activity in PC12 – cell-based, CRE-LacZ reporter, forskolin-stimulated, primary screen (AID 1146); conditions: luminescence, 4.5 h, higher = more signal, called active from +8 up or from −8 down;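 note: PC12 cells with 6xCRE LacZ reporter stimulated by forskolin 10 µM; beta-galactosidase reporter signal reflecting CREB driven transcription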
[6] = target: Streptavidin (Streptomyces avidinii) (UniProt P22629); experiment: compounds binding control protein streptavidin – biophysical, small-molecule microarray, 635/667 nm fluorescence, artefact control for SMM compound annotation, primary screen (AID 1147); conditions: higher = more signal;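 note: signal reflects streptavidin binding to arrayed compounds as a control protein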
Chain of Streptavidin (Streptomyces avidinii) (P22629 whole entry, looked up): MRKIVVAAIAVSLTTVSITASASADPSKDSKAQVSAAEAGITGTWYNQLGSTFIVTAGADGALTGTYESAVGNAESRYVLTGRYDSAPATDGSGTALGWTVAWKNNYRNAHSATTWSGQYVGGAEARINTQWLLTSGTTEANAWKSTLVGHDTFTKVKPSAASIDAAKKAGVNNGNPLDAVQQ

[7] = probe aInhba binding on compound microarray – biochemical, small-molecule microarray, 635/667 nm fluorescence, primary screen (AID 1148); conditions: higher = more signal;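 note: score merges 667nm spot fluorescence with signal-to-noise for antibody binding to printed compounds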
Torsin-1A (Homo sapiens) [8] = target: Torsin-1A (Homo sapiens) (UniProt O14656); experiment: TOR1A wild-type binding on microarray – cell lysate, small-molecule microarray, lysate, 635/667 nm, primary screen (AID 1149); conditions: COS7 hTOR1A-WT lysate, 635 nm fluorescence, higher = more signal
Chain of Torsin-1A (Homo sapiens) (O14656 whole entry, looked up): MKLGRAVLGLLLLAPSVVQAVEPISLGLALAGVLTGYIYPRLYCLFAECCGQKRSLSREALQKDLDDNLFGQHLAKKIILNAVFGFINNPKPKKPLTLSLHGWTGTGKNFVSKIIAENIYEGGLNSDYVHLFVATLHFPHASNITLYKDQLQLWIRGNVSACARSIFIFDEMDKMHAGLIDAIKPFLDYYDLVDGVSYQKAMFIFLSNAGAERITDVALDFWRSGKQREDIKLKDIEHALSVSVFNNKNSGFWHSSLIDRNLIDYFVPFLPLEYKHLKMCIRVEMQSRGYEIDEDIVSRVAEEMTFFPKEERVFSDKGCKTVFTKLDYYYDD

Torsin-1A (Homo sapiens) [9] = target: Torsin-1A (Homo sapiens) (UniProt O14656); experiment: torsin A mutant lysate binding on microarrays – cell lysate, small-molecule microarray, COS7 lysate, 635/667 nm fluorescence, primary screen (AID 1150); conditions: COS7 hTOR1A mutant lysate, 635 nm fluorescence, higher = more signal;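 note: score pools 667 nm emission and signal to noise measuring lysate protein binding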
[10] = tested on: Sonic hedgehog protein (Shh); experiment: Sonic hedgehog microarray binding compounds – biochemical, small-molecule microarray, 635/667 nm fluorescence, primary screen (AID 1151); conditions: 635 nm fluorescence, higher = more signal;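 note: Shh protein binding to compounds spotted on small-molecule microarray slides; score combines spot fluorescence intensity with signal-to-noise across triplicate slides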
[11] = optical density shifts of acrAB sulA E. coli – strain DRC41, OD650, 48 h, E. coli filamentation inducer project, primary screen (AID 1152); conditions: higher = more signal, called active from +8 up or from −8 down;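 note: E. coli MC1000 strain DRC41 lacking acrAB efflux pump and sulA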
[12] = probe aLefty1 binding on compound microarray – biochemical, small-molecule microarray, 635/667 nm fluorescence, primary screen (AID 1153); conditions: higher = more signal;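 note: score merges spot fluorescence with signal-to-noise ratio from the scanned slide images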
[13] = plasmodial surface anion channel blockers, osmotic lysis – cell-based, P. falciparum Indochina, OD700, 1 h, primary screen (AID 1154); conditions: P. falciparum Indochina infected RBC osmotic lysis, higher = more signal, called active from +8 up or from −8 down
[14] = plasmodial surface anion channel blockers, osmotic lysis – cell-based, P. falciparum Indochina, OD700, 2 h, primary screen (AID 1155);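 note: lysis reports solute entry through the parasite surface anion channel PSAC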; conditions: P. falciparum Indochina infected erythrocytes, higher = more signal, called active from +8 up or from −8 down
[15] = changes in parasitized red cell lysis, either direction – P. falciparum Indochina, OD700, 3 h, PSAC antagonist project, primary screen (AID 1156); conditions: P. falciparum-infected erythrocytes, osmotic lysis, higher = more signal, called active from +8 up or from −8 down
[16] = plasmodial surface anion channel blockers, osmotic lysis – cell-based, P. falciparum Indochina, OD700, 18 h, primary screen (AID 1157); conditions: P. falciparum Indochina infected erythrocytes, osmotic lysis OD700, 18 h; higher = more signal, called active from +8 up or from −8 down
[17] = S6 kinase pathway phospho-S6 level changes – cell-based, A549, cytoblot, luminescence, serum-stimulated, primary screen (AID 1158); conditions: 5 h, higher = more signal;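 note: serum-stimulated A549 lung adenocarcinoma cells; signal is phosphorylated S6 detected by cytoblot immunostaining with HRP secondary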
[18] = target: NADPH oxidase 2 (Homo sapiens) (UniProt P04839); experiment: compounds shifting NOX2 Amplex Red fluorescence – cell-based, HEK293-NOX2, PMA-stimulated, NOX inhibitor project, primary screen (AID 1159); conditions: 45 min, higher = more signal, called active from +8 up or from −8 down; note: test concentration not given here
Chain of NADPH oxidase 2 (Homo sapiens) (P04839 whole entry, looked up): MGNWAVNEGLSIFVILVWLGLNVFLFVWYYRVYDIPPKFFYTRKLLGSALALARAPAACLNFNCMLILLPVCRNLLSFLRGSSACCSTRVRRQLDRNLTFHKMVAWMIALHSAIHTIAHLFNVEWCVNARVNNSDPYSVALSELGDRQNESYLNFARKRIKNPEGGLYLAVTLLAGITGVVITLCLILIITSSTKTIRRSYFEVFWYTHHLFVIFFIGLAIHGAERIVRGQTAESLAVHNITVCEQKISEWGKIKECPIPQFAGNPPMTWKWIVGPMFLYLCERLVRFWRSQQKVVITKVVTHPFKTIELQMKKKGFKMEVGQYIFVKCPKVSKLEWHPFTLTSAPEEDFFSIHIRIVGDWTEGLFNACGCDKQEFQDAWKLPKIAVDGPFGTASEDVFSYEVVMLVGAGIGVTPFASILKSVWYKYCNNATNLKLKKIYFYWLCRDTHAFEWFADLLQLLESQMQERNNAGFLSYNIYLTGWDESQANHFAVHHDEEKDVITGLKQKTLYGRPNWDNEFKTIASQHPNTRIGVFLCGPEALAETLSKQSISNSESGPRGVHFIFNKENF

[19] = target: NADPH oxidase 4 (Homo sapiens) (UniProt Q9NPH5); experiment: compounds shifting NOX4 Amplex Red fluorescence – cell-based, HEK293-NOX4, tetracycline-induced, NOX inhibitor project, primary screen (AID 1160); conditions: HEK293-NOX4, Amplex Red H2O2 fluorescence, 45 min; higher = more signal, called active from +8 up or from −8 down
Chain of NADPH oxidase 4 (Homo sapiens) (Q9NPH5 whole entry, looked up): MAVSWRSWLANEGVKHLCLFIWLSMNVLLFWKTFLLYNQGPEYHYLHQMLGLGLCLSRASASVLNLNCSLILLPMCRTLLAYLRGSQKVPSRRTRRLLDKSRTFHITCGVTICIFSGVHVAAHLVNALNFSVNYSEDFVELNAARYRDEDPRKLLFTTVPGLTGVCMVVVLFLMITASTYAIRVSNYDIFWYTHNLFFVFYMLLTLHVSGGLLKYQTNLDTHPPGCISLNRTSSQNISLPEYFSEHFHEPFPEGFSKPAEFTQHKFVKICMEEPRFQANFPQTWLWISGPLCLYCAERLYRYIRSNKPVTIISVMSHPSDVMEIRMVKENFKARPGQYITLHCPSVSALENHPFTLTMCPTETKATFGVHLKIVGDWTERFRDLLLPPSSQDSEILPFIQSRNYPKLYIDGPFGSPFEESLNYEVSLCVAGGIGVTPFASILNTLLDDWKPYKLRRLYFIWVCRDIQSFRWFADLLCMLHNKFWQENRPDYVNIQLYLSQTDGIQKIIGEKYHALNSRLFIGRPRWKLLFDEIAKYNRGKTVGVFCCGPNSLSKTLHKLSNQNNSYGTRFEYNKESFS

[20] = target: NADPH oxidase 5 (Homo sapiens) (UniProt Q96PH1); experiment: compounds shifting NOX5 Amplex Red fluorescence – cell-based, HEK293-NOX5, NOX inhibitor project, primary screen (AID 1161); conditions: HEK293-NOX5, ionomycin, 45 min, higher = more signal
Chain of NADPH oxidase 5 (Homo sapiens) (Q96PH1 whole entry, looked up): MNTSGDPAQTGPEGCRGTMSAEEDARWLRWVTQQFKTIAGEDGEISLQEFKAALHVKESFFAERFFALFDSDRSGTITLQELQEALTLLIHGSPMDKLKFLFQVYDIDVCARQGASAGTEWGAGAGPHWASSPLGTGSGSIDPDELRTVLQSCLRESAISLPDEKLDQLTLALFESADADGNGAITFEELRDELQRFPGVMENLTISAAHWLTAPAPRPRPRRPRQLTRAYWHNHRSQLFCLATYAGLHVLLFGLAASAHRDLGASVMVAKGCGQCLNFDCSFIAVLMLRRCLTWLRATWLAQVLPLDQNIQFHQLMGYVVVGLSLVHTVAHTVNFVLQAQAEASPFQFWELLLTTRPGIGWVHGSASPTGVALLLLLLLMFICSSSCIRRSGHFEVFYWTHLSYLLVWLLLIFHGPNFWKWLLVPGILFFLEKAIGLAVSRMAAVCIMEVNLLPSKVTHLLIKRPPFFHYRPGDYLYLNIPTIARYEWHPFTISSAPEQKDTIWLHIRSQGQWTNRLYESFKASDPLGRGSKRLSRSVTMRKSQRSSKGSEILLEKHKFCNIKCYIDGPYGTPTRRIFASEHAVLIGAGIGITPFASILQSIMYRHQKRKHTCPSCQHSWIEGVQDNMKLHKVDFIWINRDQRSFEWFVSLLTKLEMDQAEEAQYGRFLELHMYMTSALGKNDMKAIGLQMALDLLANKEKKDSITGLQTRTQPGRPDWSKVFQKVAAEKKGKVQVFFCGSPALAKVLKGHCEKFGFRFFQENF

Structure (SMILES) | composite z-score [1] | z-score [2] | z-score [3] | z-score [4] | z-score [5] | composite z-score [6] | composite z-score [7] | composite z-score (Torsin-1A (Homo sapiens) [8]) | composite z-score (Torsin-1A (Homo sapiens) [9]) | composite z-score [10] | z-score [11] | composite z-score [12] | z-score [13] | z-score [14] | z-score [15] | z-score [16] | z-score [17] | z-score [18] | z-score [19] | z-score [20]
CCCNC(=O)[C@@]1(C)c2ccccc2C(=O)N(Cc2ccc(OC(F)(F)F)cc2)[C@H]1c1ccc(CO)cc1 | -0.0508 | -2.65 (inactive) | 0.28 (inactive) | -0.0259 (inactive) | -0.326 (inactive) | -0.456 | 0.249 | 0.243 | 0.6 | 0.628 | 0.707 (inactive) | 0.15 | 7.17 (inactive) | 0.699 (inactive) | 2.41 (inactive) | 0.208 (inactive) | 0.0696 | -1.07 (inactive) | 0.332 (inactive) | 0.423
COCCOC(=O)N1C(=O)[C@@]2(c3cc(C#CC4=CCCCC4)ccc31)[C@H](C(=O)N1CCN(c3ncccn3)CC1)[C@H]1C(=O)O[C@H](c3ccccc3)[C@H](c3ccccc3)N1[C@@H]2c1ccc(OCCO)cc1 | 0.572 | -0.922 (inactive) | -0.38 (inactive) | -1.57 (inactive) | -0.0728 (inactive) | 0.832 | 0.471 | 0.804 | 0.606 | 1.04 | -0.0557 (inactive) | 0.894 | 5.23 (inactive) | 1.85 (inactive) | 0.251 (inactive) | 0.657 (inactive) | 0.212 | 0.977 (inactive) | 0.645 (inactive) | 0.934
CC1CC/C=C\[C@H]2OC34C=CCN(CCN5CCOCC5)C(=O)[C@H]3N(CCCCCO)C(=O)[C@@H]4C2C(=O)O1 (stereo not given in full) | 0.06 | 0.362 (inactive) | 0.658 (inactive) | 0.0645 (inactive) | 0.259 (inactive) | -0.488 | -0.327 | -0.0591 | -0.352 | 0.322 | -0.346 (inactive) | -0.409 | 0.851 (inactive) | 0.618 (inactive) | 0.007 (inactive) | 0.257 (inactive) | 0.165 | 0.545 (inactive) | -0.277 (inactive) | 1.03
CCCCCN1CC=CC23O[C@@H]4C=CCCOC(=O)C4[C@H]2C(=O)N(CCCO)[C@@H]3C1=O (stereo not given in full) | -0.309 | -2.45 (inactive) | -1.06 (inactive) | -0.492 (inactive) | -0.285 (inactive) | -0.559 | -0.128 | -0.0271 | -1.09 | 0.4 | 2.03 (inactive) | -0.151 | -0.235 (inactive) | -1.49 (inactive) | 1.17 (inactive) | -1.02 (inactive) | 0.655 | -1.16 (inactive) | -1.08 (inactive) | -0.705
COC(=O)[C@@]1(Cc2ccc(OC)cc2)[C@H]2c3cc(C(=O)N4CCCC4)n(CCN4CCOCC4)c3C[C@H]2CN1C(=O)c1ccccc1 | 2.64 | -0.267 (inactive) | 0.356 (inactive) | 0.966 (inactive) | 1.64 (inactive) | 2.02 | 1.75 | 0.27 | 1.71 | -0.641 | -0.861 (inactive) | 2.2 | 0.32 (inactive) | -0.288 (inactive) | 0.366 (inactive) | 0.225 (inactive) | -0.286 | 0.99 (inactive) | -0.245 (inactive) | -3.66
C[C@]1(C(=O)NCC(F)(F)F)c2ccccc2C(=O)N(Cc2cc(F)cc(C(F)(F)F)c2)[C@H]1c1ccc(CO)cc1 | 0.0343 | -4.86 (inactive) | -0.704 (inactive) | 0.324 (inactive) | 0.486 (inactive) | -0.388 | -0.128 | 0.135 | 0.527 | 0.394 | -0.436 (inactive) | -0.355 | 4.43 (inactive) | -0.263 (inactive) | 2.21 (inactive) | -0.682 (inactive) | 2.24 | -0.779 (inactive) | -2.9 (inactive) | -3.61
COc1ccc([Si](C)(C)[C@H]2[C@H](CC(=O)N3CCC[C@H]3CO)O[C@@]3(C(=O)N(c4ccccc4)c4ccccc43)[C@@H]2C)cc1 | -0.154 | -3.6 (inactive) | 0.355 (inactive) | -0.636 (inactive) | -0.38 (inactive) | -0.124 | -0.154 | 0.656 | 0.0932 | 1.23 | 3.01 (inactive) | 0.228 | 1.84 (inactive) | -0.132 (inactive) | -0.0926 (inactive) | -0.284 (inactive) | 1.48 | 1.44 (inactive) | 1.46 (inactive) | 1.96
